Measurements taken from ChEMBL document CHEMBL3988442, “University of Dundee, Small-Polar-MMV Screening Library” (2021).
Among all 48,000 compounds or so, about 13,000 (27%) showed an effect of 50% or more. This is one part of the list.

System: Wolbachia pipientis
Test: Anti-Wolbachia Cell-Based Screen
Assay type: functional
Set-up: scale not given: in the data most compounds retested in dose-response had high values
Conditions: 5 µM

SMILES	Percent Effect [%]
COc1ccc(C(=O)N2CCC(C3CCN(c4ncccn4)CC3)C2)o1 (centres undefined)	-7.407
O=C(O)C(F)(F)F.O=C(O)C(F)(F)F.c1cnc(N2CCOC3(CCCN(c4cnccn4)C3)C2)nc1 (centres undefined)	-4.65
COc1cccc(NC(=O)N(CCC(F)(F)F)C[C@H](O)CO)c1	-14.76
Cc1ccc(C)c(CSc2nnc([C@@H](N)C(C)C)o2)c1.Cl	118.1
CN(CC1CC1)c1ccc2ccc(C(=O)NC3CCCCC3)cn12	118
COCCNC(=O)[C@H]1CN(Cc2nccs2)C[C@H]2OCC[C@@H]12.O=C(O)C(F)(F)F.O=C(O)C(F)(F)F	-11.72
CC(C)(O)CCc1cccc(C(=O)NCC2CN(S(C)(=O)=O)CCO2)c1 (centres undefined)	-12.96
O=C1Nc2ccccc2C12CCCN(Cc1ccc3c(c1)OCCO3)C2 (centres undefined)	-17.7
O=C(CN1CCOC1=O)N1CCC2(CCc3ccccc32)CC1	-4.229
O=C(CC1CCCC1)NCCNCc1cccc2c1OCCO2	-15.98
O=C(O)C(F)(F)F.O=C(c1cnccn1)N1CCO[C@H]2[C@H](OCc3cccnc3)CC[C@@H]21	-4.658
Cn1cccc1CNC(=O)CCCc1nnc2ccccn12	14.24
CCCc1nc(C)cc(NCCc2nnc(N)s2)n1	113
Cc1ccc(N2CCCC(NC(=O)CCc3ccccn3)C2=O)cc1 (centres undefined)	-0.6334
Cc1nc(CN(C)C2CCN(CCC(=O)N3CCOCC3)C2)no1 (centres undefined)	118.2
Cn1cc(S(=O)(=O)N2CCCC2Cn2ccnc2)cc1C(N)=O (centres undefined)	-5.902
Cc1nn(CC(C)C)c(N(C)C)c1CNCc1cccnc1N(C)C	-5.662
Cc1cccc(CO[C@@H]2C[C@H]3CN(C(=O)c4cnccn4)CCN3C2)n1	-10.31
COCCCC(=O)Nc1cc(Cl)c(Cl)cn1	-20.73
CCCc1cc(C(=O)N2C[C@@H](C)[C@](O)(C3CCC3)C2)[nH]n1	-1.382
CCc1ccc2occ(CC(=O)N3CCC4(CCCN(C)C4=O)C3)c2c1 (centres undefined)	-37.19
O=C(C1CC(=O)N(C2CCCC2)C1)N1CCN(CCn2cccc2)CC1 (centres undefined)	-10.58
N#CCCN(CCC#N)C(=O)c1ccc(COc2ccccc2C#N)o1	-1.523

SMILES	Percent Effect [%]
COc1ccc(C)cc1C(C)NS(=O)(=O)c1ccc2c(c1)CCC(=O)N2 (centres undefined)	-0.1201
Cn1nc(C(=O)NC2CCCC2)cc1NC(=O)C1CC1	3.278
CC(NCc1cnn(C)c1)c1noc(-c2ccc(Cl)cc2)n1 (centres undefined)	2.096
CN1CCOC(C(=O)Nc2ccc3[nH]nnc3c2)C1 (centres undefined)	3.877
CCS(=O)(=O)c1ccc2c(c1)OCCCO2	-4.006
Cn1ccc(CN2CCC(NC(=O)NC3CCCCC3)CC2)cc1=O	-14.97
COCC(=O)N1CCC(C(=O)Nc2ccc(C(C)=O)cc2)CC1	-27.44
CCS(=O)(=O)N1CCCC(c2nccn2Cc2ccccn2)C1 (centres undefined)	-4.348
Cc1n[nH]cc1CNc1ccc2c(c1)CN(C(=O)OC(C)(C)C)CC2	-19.63
O=C(c1ccc(F)cc1F)N1CC[C@H](O)[C@@H](N2CCOCC2)CC1	0.4748
Cn1ncc(C(=O)N2CCCC(n3cccn3)C2)c1C1CC1 (centres undefined)	3.227
CC(C)c1n[nH]c(C(=O)Nc2ccnn2C(C)C)c1Br	-14.02
O=c1cc(-c2cccnc2)nc(-c2ccc(CN3CC[C@H](O)C3)cc2)[nH]1	-0.3576
CNC(=O)N1CC[C@@H]2CN(CCc3cccc(OC)c3)S(=O)(=O)[C@@H]2CC1	-2.748
CN(Cc1nccn1C)C1CCCN(CCCc2ccccc2)C1 (centres undefined)	7.706
COc1ccccc1OCC(=O)Nc1ncccc1C	-10
Cc1ccc2nc(C(=O)N(C)[C@@H]3CC[C@@H](N4CCCC4)[C@@H]3O)cn2c1	129
CC1CCCN(S(=O)(=O)NCCN/C(O)=C2/N=CC=CC2=O)C1 (centres undefined)	-6.366
Cn1nc(CN2CCCC2)c2c1CN(C(=O)Nc1cccc(F)c1)CC2.O=C(O)C(F)(F)F	-17.26
Cc1nc(C(=O)N2CCc3[nH]nc(Nc4ccccc4)c3C2)co1	140.3
COCCCN(CCOC)Cc1nc2c(cnn2C)c(=O)[nH]1	93.22
CN(C)CCN1CC[C@@H]2[C@@H]1CCN2C(=O)c1cccc(Cl)c1	-16.88
COc1cccc(C)c1C(=O)N1C[C@@H](CN(C)C)[C@@H](CO)C1	-2.46

SMILES	Percent Effect [%]
CN(C)C(=O)N1CCN(CCCc2ccccc2)[C@H]2CS(=O)(=O)C[C@H]21	-9.893
COC(=O)C(C)(C)NC(=O)C1CC(=O)N(C2CCCC2)C1 (centres undefined)	4.73
CCCc1nnc(N2CCC(N3CCCC(O)C3)CC2)o1 (centres undefined)	11.24
CCN(CCCc1ccccc1C)S(C)(=O)=O	5.478
CC(C)c1ccc(CNC(c2ccc(F)cn2)C(C)C)cc1 (centres undefined)	100.5
COCCNC(=O)Cn1ccc2sc(C)cc2c1=O	165.3
COc1cc2c(c(OC)c1OC)CCN(CCn1nc(C)cc1C)CC2	72.3
Cn1c2c(ccc1=O)CC(NC(=O)c1ccsc1)CC2 (centres undefined)	116.4
O[C@@H]1C[C@@H](c2nc(-c3ccccc3)no2)N(C2CCOCC2)C1	-15.45
Cc1cc(=O)[nH]c(SC(C)C(=O)N2CCC(NS(C)(=O)=O)CC2)n1 (centres undefined)	-6.463
Cn1cnnc1C1CCCN(C(=O)c2cc3ccccc3[nH]2)C1 (centres undefined)	124.8
CN(C)C[C@@H]1C[C@@H]2CN(C(=O)Cc3cccs3)CC[C@@H]2N1C	87.94
COC(=O)C(NC(=O)C1CC1)c1cc(F)ccc1F (centres undefined)	87.91
CS(=O)(=O)CCCNC1(c2ccc(Br)cc2)CCC1	1.327
c1ccc(CNCC2Cn3nncc3CO2)nc1 (centres undefined)	-9.384
O=C(c1cn2ccsc2n1)N1CCOCC(O)(CN2CCCC2)C1 (centres undefined)	6.26
COCC(=O)N1CCC[C@]2(C(=O)N(C)C)CN(c3ccccn3)C[C@@H]2C1.O=C(O)C(F)(F)F	-6.724
Cc1nc(C)n(CC2CCCCN2CCCC#N)n1 (centres undefined)	3.604
O=C(c1ccc(=O)[nH]c1)N1CCCC2(C=Cc3ccccc3O2)CC1 (centres undefined)	-7.084
NC(=O)c1ccc(=O)n(Cc2cc(Br)ccc2Cl)n1	5.907
Cc1ncc(S(C)(=O)=O)c(N(C)CCCc2cnn(C)c2)n1	106.8
Cc1csc(-c2cccc(NC(=O)NCC(C)(C)C(N)=O)c2)n1	1.71
N#Cc1cc2c(nc1SCc1cc(O)nc(O)n1)CCCCC2	128.9
